From PubChem BioAssay (NCATS)
Results filed as inconclusive are left out. The source made the active and inactive calls. The call rests on the fitted dose curve.

Assays:
[1] = Primary qHTS for inhibitors of SARS-S pseudo-typed particle cell entry (AID 1479145); further: nearly all actives have a fitted effect of over 45% in size
[2] = Primary qHTS for Huh7 cytotoxicity: counterscreen for inhibitors of MERS-S pseudotyped particle cell entry (AID 1479147)
[3] = Primary qHTS for inhibitors of MERS-S pseudo-typed particle cell entry (AID 1479149); further: nearly all actives have a fitted effect of over 60% in size
[4] = Primary qHTS for Vero E6 cytotoxicity: counterscreen for inhibitors of SARS-S pseudo-typed particle cell entry (AID 1479150)

Measured: Potency

CC(=O)OCC(=O)[C@@]1(O)[C@H](C)C[C@H]2[C@@H]3CCC4=CC(=O)C=C[C@]4(C)[C@@]3(F)[C@@H](O)C[C@@]21C
inactive: all assays above

CN[C@@H]1[C@@H](O)[C@@H](O[C@@H]2[C@H](O)[C@H](O[C@H]3OC(CN)=CC[C@H]3N)[C@@H](N)C[C@H]2N)OCC1(C)O (stereo partly specified)
inactive: all assays above

CO[C@@]1(NC(=O)Cc2cccs2)C(=O)N2C(C(=O)O)=C(COC(N)=O)CS[C@@H]21
inactive: all assays above

NC(=O)c1cc[n+](CC2=C(C(=O)[O-])N3C(=O)[C@@H](NC(=O)Cc4cccs4)[C@H]3SC2)cc1
inactive: all assays above

CC(=O)OCC(=O)[C@@]1(O)[C@H](OC(C)=O)C[C@H]2[C@@H]3CCC4=CC(=O)C=C[C@]4(C)[C@@]3(F)[C@@H](O)C[C@@]21C
inactive: all assays above

Cc1c(NC(=O)c2cccnc2)c(=O)n(-c2ccccc2)n1C
inactive: all assays above

CCCCOCCOC(=O)c1cccnc1
inactive: all assays above

CC(C)(C)C(=O)Oc1ccc(S(=O)(=O)Nc2ccccc2C(=O)NCC(=O)O)cc1
inactive: all assays above

OCCOCCN1CCN(C2=Nc3ccccc3Sc3ccccc32)CC1
inactive: all assays above

CCCCCCCCCCCCCCCC(=O)OCCC1CCN(CCCN2c3ccccc3Sc3ccc(S(=O)(=O)N(C)C)cc32)CC1
inactive: all assays above

CCCNC(C)C(=O)Nc1ccccc1C (stereo unspecified)
inactive: all assays above

CC(C)(CO)[C@@H](O)C(=O)NCCCO
inactive: all assays above

COCC(=O)Nc1c(I)c(C(=O)NCC(O)CO)c(I)c(C(=O)N(C)CC(O)CO)c1I (stereo unspecified)
inactive: all assays above

O=c1[nH]c(=O)n([C@H]2O[C@H](CO)[C@@H](O)[C@@H]2O)cc1/C=C\Br
inactive: all assays above

O=C(O)CNC(=O)c1ccccc1
inactive: all assays above

COC(=O)C(c1ccccc1)C1CCCCN1 (stereo unspecified)
inactive: all assays above

CCN(Cc1ccncc1)C(=O)C(CO)c1ccccc1 (stereo unspecified)
inactive: all assays above

COC(=O)C1=C(C)NC(C)=C(C(=O)OCCc2ccc(N3CCN(C(c4ccccc4)c4ccccc4)CC3)cc2)C1c1cccc([N+](=O)[O-])c1 (stereo unspecified)
inactive: all assays above

CCOC(=O)c1ccc(OCCN2C[C@H](O)[C@@H](O)[C@H](O)[C@H]2CO)cc1
inactive: all assays above

C[C@]12CCC(=O)C=C1CC[C@H]1[C@@H]3CC[C@](O)(C(=O)CO)[C@@]3(C)C[C@H](O)[C@@]12F
inactive: all assays above

CCOC(=O)/C=C(C)/C=C/C=C(C)/C=C/c1c(C)cc(OC)c(C)c1C
inactive: all assays above

S=c1nc[nH]c2nc[nH]c12
inactive: all assays above

CC(=O)SCC(CC(=O)c1ccc(C)cc1)C(=O)O (stereo unspecified)
inactive: all assays above

CCC(=O)c1c(O)cc(O)cc1O
inactive: all assays above

C[C@@H](O)[C@H]1C(=O)N2C(C(=O)O)=C(SCCN=CN)C[C@H]12
inactive: all assays above

COc1ccc2cc([C@H](C)C(=O)O)ccc2c1
inactive: all assays above

CCCCCC[C@@H](CCC)C(=O)O
inactive: all assays above

Nc1ccc(S(=O)(=O)Nc2ccc(Cl)nn2)cc1
inactive: all assays above

Cc1cc2cc3c(C)cc(=O)oc3c(C)c2o1
inactive: all assays above

CCCCCCCC/C=C/C(=O)O
inactive: all assays above

COc1ccc(C(=O)CC(=O)c2ccc(C(C)(C)C)cc2)cc1
inactive: all assays above

Cn1c(=O)c2[nH]cnc2n(C)c1=O
inactive: all assays above

COC(=O)c1cccnc1
inactive: all assays above

CCO[C@H](Cc1ccc(OCCc2ccc(OS(C)(=O)=O)cc2)cc1)C(=O)O
inactive: all assays above
